Data taken from PubChem BioAssay (NCATS).
Results filed as inconclusive are left out. Active and inactive are the calls of the source. Calls follow the shape of the dose curve; as a rule, active = well fitted activation curve with a large enough effect; inconclusive = small, poorly fitted or top-dose-only effect; inactive = no such curve, though single readings can be large or run the other way.

molecular target: Rap guanine nucleotide exchange factor 3 (Homo sapiens) (UniProt O95398); test: Confirmatory qHTS for agonist of cAMP-regulated guanine nucleotide exchange factor 3 (EPAC1) (AID 1645881); details: EPAC1 Rap1B BODIPY-GDP exchange fluorescence; series mostly up to 154 µM;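 also: EPAC1 catalysed release of BODIPY-GDP from Rap1B seen as fluorescence loss; 100% = effect of cAMP agonist control; nearly all actives have a fitted effect of over 75% in size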
Sequence (O95398 whole entry, looked up): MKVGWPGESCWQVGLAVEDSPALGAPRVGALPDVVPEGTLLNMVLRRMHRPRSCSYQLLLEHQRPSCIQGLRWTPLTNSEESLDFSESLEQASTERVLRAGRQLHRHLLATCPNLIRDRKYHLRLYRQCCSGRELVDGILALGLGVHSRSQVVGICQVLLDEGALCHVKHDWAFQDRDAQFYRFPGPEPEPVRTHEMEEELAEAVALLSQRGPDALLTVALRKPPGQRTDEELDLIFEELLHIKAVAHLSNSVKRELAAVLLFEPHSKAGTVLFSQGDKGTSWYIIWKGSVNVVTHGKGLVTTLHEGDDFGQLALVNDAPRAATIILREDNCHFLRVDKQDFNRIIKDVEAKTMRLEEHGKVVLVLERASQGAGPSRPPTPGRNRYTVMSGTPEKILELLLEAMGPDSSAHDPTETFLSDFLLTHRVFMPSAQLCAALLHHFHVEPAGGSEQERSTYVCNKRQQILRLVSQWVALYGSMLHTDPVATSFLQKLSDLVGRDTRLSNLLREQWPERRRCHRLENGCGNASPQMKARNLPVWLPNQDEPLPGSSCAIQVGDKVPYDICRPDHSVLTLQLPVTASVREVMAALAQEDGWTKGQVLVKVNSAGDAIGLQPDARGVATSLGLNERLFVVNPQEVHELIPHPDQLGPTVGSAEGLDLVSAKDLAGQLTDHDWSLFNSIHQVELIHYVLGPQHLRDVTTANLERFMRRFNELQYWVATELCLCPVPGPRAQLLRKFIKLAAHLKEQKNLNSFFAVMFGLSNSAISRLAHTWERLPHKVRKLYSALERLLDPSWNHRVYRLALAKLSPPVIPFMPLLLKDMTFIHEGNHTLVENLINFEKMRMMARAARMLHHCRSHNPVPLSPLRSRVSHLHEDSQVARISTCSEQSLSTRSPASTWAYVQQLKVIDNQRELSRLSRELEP

Potency, inactive:
Cc1cc(/C=C2\SC(=S)NC2=O)c(C)n1-c1cccc(O)c1
Cc1ccccc1C(=O)Nc1cccc(C(=O)N/N=C/c2cc(Cl)cc([N+](=O)[O-])c2O)c1
O=C(O)c1ccn2c(C(=O)c3ccc(Cl)cc3)c(-c3ccccc3)cc2c1
O=C(COc1ccc(Cl)cc1)NC1=NN(c2ccccc2)C(=O)C1
COc1ccc(OC)c(CNC(=O)CCCc2cn(C)c3ccccc23)c1
O=C(CCCn1c(SCC(=O)c2ccc(O)c(O)c2)nc2ccccc2c1=O)NCC1CCCO1 (stereo not drawn)
COc1ccc(C(=O)CSc2nnc(-c3ccco3)c(-c3ccco3)n2)cc1
O=C(CSc1nc(O)cc(=O)n1-c1ccccc1)Nc1nc2ccccc2s1
O=C(O)c1ccc(/C=C2\COc3ccccc3C2=O)cc1
O=c1cc(-c2ccccc2)[nH]n1-c1nc2ccccc2s1
COc1cccc(C(=O)Nc2nnc(-c3ccccc3)s2)c1OC
O=C(Nc1cc(S(=O)(=O)Nc2ccc(Cl)cc2)ccc1O)c1ccc(S(=O)(=O)N2CCCCCC2)cc1
CCOc1ccccc1NC(=O)CN1C(=O)COc2ccc(S(=O)(=O)NC3CCCC3)cc21
Cc1cccc(Nc2nnc(SC/C(O)=C(\C#N)c3nc4ccccc4[nH]3)s2)c1
Nc1ccccc1C(=O)NNc1c2ccccc2nc2ccccc12
Cc1ccc(Cn2ccnc2SCC(=O)Nc2ccc3c(c2)OCO3)cc1
O=C(N/N=C/c1ccc(O)c(O)c1)c1ccc(CSc2cccc3cccnc23)cc1
CCOC(=O)c1ccc(NC(=O)c2c(NCc3cccs3)sc3c2CCCCC3)cc1
CC1CC(C)CN(C(=O)c2ccc3c(c2)N(Cc2ccccc2)CCS3)C1 (stereo not drawn)
O=C(/C=C/c1ccco1)Nc1cccc2cccnc12
CCc1ccc2c(c1)NC(=O)C2(C)Cc1ccc(Cl)s1 (stereo not drawn)
COc1cc(NC(=O)c2cc3nc(-c4ccccc4)cc(-c4ccccc4)n3n2)cc(OC)c1OC
Cc1ccccc1NC(=O)c1sc2nc(-c3cc4ccccc4oc3=O)[nH]c(=O)c2c1C

molecular target: Rap guanine nucleotide exchange factor 4 (Homo sapiens) (UniProt Q8WZA2); test: Confirmatory qHTS for agonist of cAMP-regulated guanine nucleotide exchange factor 4 (EPAC2) (AID 1645884); details: EPAC2 GEF activity, Rap1B-BODIPY-GDP fluorescence; series mostly up to 154 µM;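 also: nucleotide exchange releases bodipy-GDP from Rap1 and this lowers its fluorescence; % is scaled to controls: 0 for no effect and ±100 for the full control effect; nearly all actives have a fitted effect of over 65% in size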
Sequence (Q8WZA2 whole entry, looked up): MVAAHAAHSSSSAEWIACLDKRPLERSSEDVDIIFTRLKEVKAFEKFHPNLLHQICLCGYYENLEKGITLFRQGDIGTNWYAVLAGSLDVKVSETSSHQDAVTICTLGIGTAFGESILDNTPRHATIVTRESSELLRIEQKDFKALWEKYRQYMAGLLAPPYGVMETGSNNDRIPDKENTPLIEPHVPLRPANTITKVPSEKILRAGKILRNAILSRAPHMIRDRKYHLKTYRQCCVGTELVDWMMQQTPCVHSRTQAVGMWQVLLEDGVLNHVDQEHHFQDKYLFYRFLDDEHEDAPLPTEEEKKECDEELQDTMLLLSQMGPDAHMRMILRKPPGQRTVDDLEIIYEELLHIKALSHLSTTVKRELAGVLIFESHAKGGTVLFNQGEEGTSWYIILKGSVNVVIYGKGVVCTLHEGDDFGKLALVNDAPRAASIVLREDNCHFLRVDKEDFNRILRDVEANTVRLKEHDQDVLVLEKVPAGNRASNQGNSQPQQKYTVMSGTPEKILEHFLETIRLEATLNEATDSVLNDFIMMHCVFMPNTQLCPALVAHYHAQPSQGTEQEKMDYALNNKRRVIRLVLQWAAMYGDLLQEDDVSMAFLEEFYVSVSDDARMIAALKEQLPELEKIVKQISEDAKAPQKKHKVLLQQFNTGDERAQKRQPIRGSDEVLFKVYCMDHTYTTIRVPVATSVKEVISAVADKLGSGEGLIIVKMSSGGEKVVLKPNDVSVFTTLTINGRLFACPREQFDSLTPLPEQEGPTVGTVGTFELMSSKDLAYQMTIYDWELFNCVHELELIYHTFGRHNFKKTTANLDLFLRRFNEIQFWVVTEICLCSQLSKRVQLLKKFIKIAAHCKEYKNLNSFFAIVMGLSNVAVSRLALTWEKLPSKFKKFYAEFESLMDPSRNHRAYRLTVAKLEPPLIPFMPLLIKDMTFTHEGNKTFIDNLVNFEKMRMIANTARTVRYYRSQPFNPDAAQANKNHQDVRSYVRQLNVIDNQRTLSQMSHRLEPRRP

Potency, inactive:
Cc1ccc(C(=O)Nc2cccc(-c3ccc(N4CCOCC4)nn3)c2)cc1C
N=C1/C(=C\c2ccc(-c3cccc(Cl)c3)o2)C(=O)N=C2SC=C(c3ccccc3)N12
CC(=O)C(=Cc1ccc(Cl)cc1)C(=O)c1ccccc1
CCOc1cc(CNCCSc2nnnn2C)ccc1OCc1ccc(Cl)cc1Cl
CCc1nc(Oc2cccc(F)c2)c2oc3ccccc3c2n1
COc1ccc(OCc2nc3ccccc3n2C(C)c2ccccc2)cc1 (stereo not drawn)
CC(C)N(Cc1ccccc1)C(=O)c1nc(-c2ccc(Cl)cc2)n2c1CCCCC2
Cc1ccc(Cl)cc1N1CCN(C(=O)c2ccc(C)c(-n3c(C)nc4cccnc43)c2)CC1
CN1CCN(c2cc(N3CCN(C(=O)c4ccco4)CC3)c3c4c(onc24)-c2ccccc2C3=O)CC1
CCCN1CCN(c2ncnc3sc(C(=O)Nc4ccc(OC(F)(F)F)cc4)c(C)c23)CC1
Cc1cc(/C=C2\SC(=S)NC2=O)c(C)n1-c1cccc(O)c1
Cc1ccccc1C(=O)Nc1cccc(C(=O)N/N=C/c2cc(Cl)cc([N+](=O)[O-])c2O)c1
O=C(O)c1ccn2c(C(=O)c3ccc(Cl)cc3)c(-c3ccccc3)cc2c1
O=C(COc1ccc(Cl)cc1)NC1=NN(c2ccccc2)C(=O)C1
COc1ccc(OC)c(CNC(=O)CCCc2cn(C)c3ccccc23)c1
O=C(CCCn1c(SCC(=O)c2ccc(O)c(O)c2)nc2ccccc2c1=O)NCC1CCCO1 (stereo not drawn)
COc1ccc(C(=O)CSc2nnc(-c3ccco3)c(-c3ccco3)n2)cc1
O=C(CSc1nc(O)cc(=O)n1-c1ccccc1)Nc1nc2ccccc2s1
O=C(O)c1ccc(/C=C2\COc3ccccc3C2=O)cc1
COc1cccc(C(=O)Nc2nnc(-c3ccccc3)s2)c1OC
O=C(Nc1cc(S(=O)(=O)Nc2ccc(Cl)cc2)ccc1O)c1ccc(S(=O)(=O)N2CCCCCC2)cc1
CCOc1ccccc1NC(=O)CN1C(=O)COc2ccc(S(=O)(=O)NC3CCCC3)cc21
Cc1cccc(Nc2nnc(SC/C(O)=C(\C#N)c3nc4ccccc4[nH]3)s2)c1
Nc1ccccc1C(=O)NNc1c2ccccc2nc2ccccc12
Cc1ccc(Cn2ccnc2SCC(=O)Nc2ccc3c(c2)OCO3)cc1
CCOC(=O)c1ccc(NC(=O)c2c(NCc3cccs3)sc3c2CCCCC3)cc1
COc1cc(NC(=O)c2cc3nc(-c4ccccc4)cc(-c4ccccc4)n3n2)cc(OC)c1OC
Cc1ccccc1NC(=O)c1sc2nc(-c3cc4ccccc4oc3=O)[nH]c(=O)c2c1C

activation, inactive:
COc1ccc2ccc(C(C)(C(C)=O)C(=O)OC(C)C)cc2c1 (stereo not drawn) 5.56% [at 17.1 µM, percent relative to cAMP agonist control]
OC(c1ccc(F)c(F)c1)c1nc(-c2csc3ccccc23)cs1 (stereo not drawn) 3.04% [at 17.1 µM, percent relative to cAMP agonist control]
COc1ccccc1C(C(=O)c1ccccc1)c1ccc(O)cc1 (stereo not drawn) 3.15% [at 17.1 µM, percent relative to cAMP agonist control]
O=C1/C(=C/c2cccs2)COc2ccccc21 1.85% [at 17.1 µM, percent relative to cAMP agonist control]
O=C1NC(=O)C(=Cc2ccccc2[N+](=O)[O-])S1 5.36% [at 17.1 µM, percent relative to cAMP agonist control]
CCOC(=O)C1=C(C)NC(C)=C(C(=O)OCC)C1c1cccc([N+](=O)[O-])c1 8.4% [at 17.1 µM, percent relative to cAMP agonist control]
OCCCNc1ncnc2oc(-c3ccccc3)c(-c3ccccc3)c12 0.534% [at 17.1 µM, percent relative to cAMP agonist control]
O=c1cc(-c2ccccc2)[nH]n1-c1nc2ccccc2s1 11.1% [at 17.1 µM, percent relative to cAMP agonist control]
O=C(N/N=C/c1ccc(O)c(O)c1)c1ccc(CSc2cccc3cccnc23)cc1 14.6% [at 17.1 µM, percent relative to cAMP agonist control]
CC1CC(C)CN(C(=O)c2ccc3c(c2)N(Cc2ccccc2)CCS3)C1 (stereo not drawn) 14.1% [at 17.1 µM, percent relative to cAMP agonist control]
O=C(/C=C/c1ccco1)Nc1cccc2cccnc12 3.39% [at 17.1 µM, percent relative to cAMP agonist control]
CCc1ccc2c(c1)NC(=O)C2(C)Cc1ccc(Cl)s1 (stereo not drawn) 0.147% [at 17.1 µM, percent relative to cAMP agonist control]
